The nature of assay [1]: Nuclear factor erythroid 2-related factor 2/antioxidant responsive element (Nrf2/ARE) small molecule agonists: luciferase reporter gene qHTS assay in human keratinocytes (AID 1919969; also: nearly all actives have a fitted effect of over 35% in size; also: potency is read from the fitted curve at half-maximal effect). (In a reporter assay the amount or activity of a reporter protein is the signal.)
In assay [2] the target is Gonadotropin-releasing hormone receptor (Homo sapiens) (UniProt P30968). In words: Human gonadotropin-releasing hormone receptor (GnRHR) small molecule agonists, calcium flux assay in GnRHR-HEK293 cells (AID 1920063). Also: nearly all actives have a fitted effect of over 35% in size. Also: potency is read from the fitted curve at half-maximal effect. The essentials:
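Agonist mode: compounds at 15 concentrations, in triplicate, went onto calcium dye-loaded GnRHR-HEK293 cells. Intracellular calcium was then followed as 480/540 nm fluorescence at 1 s intervals over 3 min.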

Assay [3] has as its target KiSS-1 receptor (Homo sapiens) (UniProt Q969F8). In words: Human kisspeptin (KISS1R) small molecule agonists, calcium flux assay in KISS1R-HEK293 cells (AID 1920064; active = well fitted activation curve with a large enough effect in the repeat runs). A digest of the protocol: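 Agonist mode: intracellular calcium rise tracked at 1 s intervals over 3 min (480/540 nm) immediately after compound addition to dye-loaded KISS1R-HEK293 stable cells. Each compound tested at 15 concentrations in triplicate.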

The nature of assay [4]: G protein-coupled receptor (GPCR) small molecule agonists, calcium flux assay: HEK293 wild type cell line counter screen (AID 1920065). A digest of the protocol:
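Calcium flux counter screen: compound added in agonist mode at 15 concentrations in triplicate to dye-loaded parental HEK293 cells. Fluorescence (480/540) read kinetically for 3 min; ATP served as positive control.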
(In general: Calcium assays in cells follow changes in intracellular calcium, usually with a dye or a luminescent sensor.)

A short description of assay [5]: p53 small molecule agonists, cell-based qHTS assay with human liver microsomes (AID 1963577). A digest of the protocol: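 Cells carrying a p53-responsive bla reporter were rested 5 h (37 C, 5% CO2) before compound transfer. Human liver microsomes plus NADPH, 0.5 mg/mL final apiece, supplied metabolism during the 16 h 37 C exposure.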
(In general: Quantitative high-throughput screening tests each substance at several concentrations.)

Assay [6] in a line: p53 small molecule agonists, cell-based qHTS assay with rat liver microsomes (AID 1963578). The essentials:
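Fluorescence from a beta-lactamase reporter under a p53 response element was measured after cells had been incubated 16 h at 37 C with test compound and rat liver microsomes plus NADPH (0.5 mg/mL final each).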

Assay [7] in a line: p53 small molecule agonists, cell-based qHTS assay with rat liver microsomes: qHTS cell viability counter screen (AID 1963580). Also: nearly all actives have a fitted effect of over 45% in size. Also: potency is read from the fitted curve at half-maximal effect. The essentials: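 Counter screen for cytotoxicity under metabolic activation: rat liver microsomes and NADPH, 0.5 mg/mL final each, added with compounds to p53RE-bla HCT-116 cells; 16 h at 37 C, then ATP luminescence read.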
The nature of assay [8]: p53 small molecule agonists, cell-based qHTS assay: qHTS cell viability counter screen (AID 1963581). Also: nearly all actives have a fitted effect of over 45% in size. Also: potency is read from the fitted curve at half-maximal effect. A digest of the protocol: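 Counter screen read by CellTiter-Glo luminescence (ATP content, 30 min at room temperature), run in the same wells as the beta-lactamase reporter read. HCT-116 p53RE-bla cells saw compounds for 16 h at 37 C.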
Assay [9] can be described thus: p53 small molecule agonists, cell-based qHTS assay (AID 1963582; active = well fitted activation curve with a large enough effect in the signal ratio in the repeat runs, not every such curve was filed as active; the % refers to the signal ratio). The essentials:
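Read-out is beta-lactamase FRET fluorescence after 2 h at room temperature with LiveBLAzer B/G substrate. p53 response element-bla cells were treated 16 h at 37 C with compounds in DMSO, added 5 h after seeding.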

The target in assay [10] is 5-hydroxytryptamine receptor 2A (Homo sapiens) (UniProt P28223). Description: 5-hydroxytryptamine receptor 2A (HTR2A) small molecule antagonists, cell-based qHTS assay (AID 1963586). Also: nearly all actives have a fitted effect of over 45% in size. Also: potency is read from the fitted curve at half-maximal effect. A digest of the protocol:
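CHO cells stably expressing human HTR2A were plated for 18 h at 37 C, then loaded with calcium dye for 1 h. Compounds were preincubated 5 min at room temperature before DOI (4 nM solution) was added. Kinetic fluorescence was read for 3 min.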

For assay [11] the target is unchanged. In words: 5-hydroxytryptamine receptor 2A (HTR2A) small molecule agonists, cell-based qHTS assay (AID 1963587). Also: nearly all actives have a fitted effect of over 30% in size. Also: potency is read from the fitted curve at half-maximal effect. The essentials:
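HTR2A-CHO cells, plated 18 h at 37 C/5% CO2, dye-loaded 1 h at 37 C; compounds in DMSO added by pin tool (agonist mode). Intracellular calcium flux read as kinetic fluorescence on FDSS over 2 min at 1 s intervals.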

Assay [12] has as its target Muscarinic acetylcholine receptor M1 (Homo sapiens) (UniProt P11229). In words: Cholinergic receptor muscarinic 1 (CHRM1) small molecule antagonists, cell-based qHTS assay (AID 1963588). Also: nearly all actives have a fitted effect of over 40% in size. Also: potency is read from the fitted curve at half-maximal effect. The essentials: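 Compounds were tested at 15 concentrations in three independent runs. Dye-loaded CHRM1-CHO cells were exposed 5 min at room temperature before stimulation by acetylcholine added at 50nM. Intracellular calcium was read kinetically on FDSS for 3 min.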

Assay [13] shares this target. Description: Cholinergic receptor muscarinic 1 (CHRM1) small molecule agonists, cell-based qHTS assay (AID 1963589). Also: nearly all actives have a fitted effect of over 35% in size. The essentials: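 Agonist-mode calcium-flux screen: compounds at 15 concentrations, three independent runs, were pin-transferred onto dye-loaded human CHRM1-CHO cells. Fluorescence was then recorded kinetically every second over minutes.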
Assay [14] can be described thus: cAMP Responsive Elements (CRE) small molecule agonists, cell-based qHTS assay (AID 1963590). The essentials:
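Agonist mode: compound added to CRE-bla HEK 293T cells (2,000/well, 18 h after plating) for 3 h at 37 C/5% CO2. Reporter activity detected via FRET beta-lactamase substrate, 2 h room-temperature loading.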

The nature of assay [15]: cAMP Responsive Elements (CRE) small molecule antagonists, cell-based qHTS assay (AID 1963591; active = well fitted inhibition curve with a large enough effect in the signal ratio in the repeat runs, not every such curve was filed as active; the % refers to the signal ratio). The essentials:
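Antagonist mode: compounds are added alongside the adenylyl cyclase activator NKH477 (0.25 uM final) to CRE-bla HEK293T cells for 3 h. LiveBLAzer FRET substrate, 2 h at room temperature, reports bla expression.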

The target of assay [16] is Beta-2 adrenergic receptor (Homo sapiens) (UniProt P07550). In words: Adrenergic beta2 receptor (ADRB2) small molecule antagonists, cell-based qHTS assay (AID 1963592). Also: series mostly up to about 92 µM; nearly all actives have a fitted effect of over 50% in size. The essentials: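 Assay format: CHO-ADRB2 cells, 18-20hr seeding at 37C/5% CO2, then compound plus 1nM isoproterenol agonist mix for 0.5hr RT. Homogeneous time-resolved fluorescence cAMP detection after 1hr, expressed as 665/615 nm ratio.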
Sequence of Beta-2 adrenergic receptor (Homo sapiens) (P07550 whole entry, looked up): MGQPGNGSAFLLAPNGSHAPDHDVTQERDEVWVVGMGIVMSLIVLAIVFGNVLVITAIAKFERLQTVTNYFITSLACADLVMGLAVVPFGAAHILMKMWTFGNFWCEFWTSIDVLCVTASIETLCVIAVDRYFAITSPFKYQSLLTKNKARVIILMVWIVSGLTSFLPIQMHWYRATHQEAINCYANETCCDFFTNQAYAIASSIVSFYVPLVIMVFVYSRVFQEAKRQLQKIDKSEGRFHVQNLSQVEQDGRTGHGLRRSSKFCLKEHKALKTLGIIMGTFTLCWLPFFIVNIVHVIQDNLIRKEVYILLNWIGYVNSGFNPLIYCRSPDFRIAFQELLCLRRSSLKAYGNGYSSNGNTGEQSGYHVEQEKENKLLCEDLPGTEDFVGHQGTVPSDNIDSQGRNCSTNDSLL

The target is the same in assay [17]. Description: Adrenergic beta2 receptor (ADRB2) small molecule agonists, cell-based qHTS assay (AID 1963593).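 Also: CHO cells stably overexpressing human ADRB2.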 The essentials: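 CHO cells stably over-expressing ADRB2 were plated overnight at 37C, then dosed with compounds plus a stimulation mix containing 100uM IBMX and 25uM Ro-20-1724 for 0.5hr at room temperature. cAMP was measured by HTRF competition, 1hr.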

Assay [18] deals with D(2) dopamine receptor (Homo sapiens) (UniProt P14416). Description: Dopamine D2 receptor (DRD2) small molecule agonists, cell-based qHTS assay (AID 1963594). Also: nearly all actives have a fitted effect of over 35% in size. The essentials: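 HEK293 cells stably expressing DRD2 were cultured 24 h at 37 C, then given Ro20-1724 (0.1 mM final) and compounds for 10 min at room temperature. NKH477 (200nM) was then added for 30 min. cAMP was read by HTRF.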
Sequence of D(2) dopamine receptor (Homo sapiens) (P14416 whole entry, looked up): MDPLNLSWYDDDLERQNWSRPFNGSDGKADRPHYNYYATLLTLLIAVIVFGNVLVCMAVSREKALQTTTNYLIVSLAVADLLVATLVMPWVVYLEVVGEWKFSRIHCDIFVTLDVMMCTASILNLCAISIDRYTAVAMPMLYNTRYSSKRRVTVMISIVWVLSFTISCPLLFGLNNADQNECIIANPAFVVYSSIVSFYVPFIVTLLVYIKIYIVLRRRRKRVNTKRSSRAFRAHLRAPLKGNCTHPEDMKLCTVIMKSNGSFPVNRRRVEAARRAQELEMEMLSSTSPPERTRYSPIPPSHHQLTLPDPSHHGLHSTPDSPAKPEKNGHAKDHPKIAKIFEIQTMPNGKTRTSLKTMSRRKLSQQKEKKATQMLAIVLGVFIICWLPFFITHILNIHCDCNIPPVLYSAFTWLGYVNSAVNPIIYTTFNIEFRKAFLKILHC

Assay [19] has the same target. In words: Dopamine D2 receptor (DRD2) small molecule antagonists, cell-based qHTS assay (AID 1963595; active = well fitted inhibition curve with a large enough effect in the signal ratio in the repeat runs, with a control signal flat; the % refers to the signal ratio). The essentials: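 Readout: HTRF cAMP, cAMP-d2 competing with cellular cAMP for anti-cAMP cryptate, read after 1 h. Cells: DRD2-HEK293. Conditions: 0.1 mM Ro20-1724, 12 nM quinpirole, 200 nM NKH477, 30 min RT.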
Assay [20] is described as follows: p53 small molecule agonists, cell-based qHTS assay with human liver microsomes: qHTS cell viability counter screen (AID 1963579). Also: nearly all actives have a fitted effect of over 45% in size. Also: potency is read from the fitted curve at half-maximal effect. A digest of the protocol: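 Seed p53RE-bla cells at 4,000 per well; incubate 5 h at 37 C; add compound, human liver microsomes and NADPH; incubate 16 h at 37 C; add CellTiter-Glo; after 30 min at room temperature, read luminescence.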

Values joined by “and” are separate entries in the source; they are usually repeats but may differ in a detail not shown here. Equal values may be shown once. Results filed as inconclusive are left out. Some structures have more than one record in an assay (separate samples or runs), and their calls can disagree. Active and inactive are the calls of the source. Unless noted, calls follow the shape of the full dose curve.

Sequence of 5-hydroxytryptamine receptor 2A (Homo sapiens) (P28223 whole entry, looked up): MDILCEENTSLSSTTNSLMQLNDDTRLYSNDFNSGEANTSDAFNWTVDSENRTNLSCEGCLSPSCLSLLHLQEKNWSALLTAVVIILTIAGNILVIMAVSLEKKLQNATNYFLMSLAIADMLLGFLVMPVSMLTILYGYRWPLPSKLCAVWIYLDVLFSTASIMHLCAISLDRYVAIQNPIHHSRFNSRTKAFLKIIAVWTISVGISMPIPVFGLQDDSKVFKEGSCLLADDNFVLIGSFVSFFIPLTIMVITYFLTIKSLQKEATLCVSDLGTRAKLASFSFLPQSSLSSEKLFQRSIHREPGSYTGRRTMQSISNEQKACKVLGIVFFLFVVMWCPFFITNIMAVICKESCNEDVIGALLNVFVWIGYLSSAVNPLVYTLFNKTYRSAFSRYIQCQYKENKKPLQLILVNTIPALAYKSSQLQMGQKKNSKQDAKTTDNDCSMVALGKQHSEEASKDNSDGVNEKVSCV
Sequence of Gonadotropin-releasing hormone receptor (Homo sapiens) (P30968 whole entry, looked up): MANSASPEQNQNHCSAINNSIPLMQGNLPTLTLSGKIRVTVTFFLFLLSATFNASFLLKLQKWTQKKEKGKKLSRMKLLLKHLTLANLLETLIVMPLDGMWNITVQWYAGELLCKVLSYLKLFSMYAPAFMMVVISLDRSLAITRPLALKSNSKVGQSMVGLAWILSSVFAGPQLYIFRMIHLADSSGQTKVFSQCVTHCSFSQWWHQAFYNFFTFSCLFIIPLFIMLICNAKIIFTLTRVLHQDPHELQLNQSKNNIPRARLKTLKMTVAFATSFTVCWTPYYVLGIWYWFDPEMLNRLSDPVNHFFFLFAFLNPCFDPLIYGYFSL
Sequence of Muscarinic acetylcholine receptor M1 (Homo sapiens) (P11229 whole entry, looked up): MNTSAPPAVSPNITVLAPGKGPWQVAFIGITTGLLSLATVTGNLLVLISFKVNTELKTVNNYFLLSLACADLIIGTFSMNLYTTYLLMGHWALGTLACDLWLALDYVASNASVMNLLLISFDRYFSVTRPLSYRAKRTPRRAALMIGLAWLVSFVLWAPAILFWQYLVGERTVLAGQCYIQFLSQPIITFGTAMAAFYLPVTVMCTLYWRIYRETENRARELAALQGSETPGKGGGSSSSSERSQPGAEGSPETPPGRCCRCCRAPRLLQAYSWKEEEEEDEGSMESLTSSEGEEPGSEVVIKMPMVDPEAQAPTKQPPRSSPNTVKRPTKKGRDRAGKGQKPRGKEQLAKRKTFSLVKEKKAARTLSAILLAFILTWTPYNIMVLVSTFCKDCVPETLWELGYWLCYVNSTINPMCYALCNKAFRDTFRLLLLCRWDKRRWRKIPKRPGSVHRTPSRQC
Sequence of KiSS-1 receptor (Homo sapiens) (Q969F8 whole entry, looked up): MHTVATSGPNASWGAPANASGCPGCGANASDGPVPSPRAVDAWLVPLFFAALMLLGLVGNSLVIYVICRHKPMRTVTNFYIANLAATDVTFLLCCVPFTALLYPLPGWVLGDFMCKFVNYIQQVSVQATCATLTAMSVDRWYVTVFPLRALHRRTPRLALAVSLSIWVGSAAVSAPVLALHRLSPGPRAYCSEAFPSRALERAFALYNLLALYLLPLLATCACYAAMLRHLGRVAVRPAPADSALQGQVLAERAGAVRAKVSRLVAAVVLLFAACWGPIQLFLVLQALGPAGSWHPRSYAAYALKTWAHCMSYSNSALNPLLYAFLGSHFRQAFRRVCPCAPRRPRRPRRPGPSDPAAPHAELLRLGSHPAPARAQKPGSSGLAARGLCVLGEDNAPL

For the compound `CCN(CC)c1ccccc1`, the Potency entry in [1], in assay [2], in [3], in assay [4], in [5] and in [6] was “inactive” in each case. Besides, the Potency entry in assay [7], in assay [8], in [9], in assay [10], in assay [11] and in [12] was “inactive” throughout. Also, the Potency entry in assay [13], in assay [14], in assay [15], in assay [16], in assay [17] and in assay [18] was “inactive” throughout. The Potency result in assay [19] was “inactive”.
In the case of `Nc1ccc(-c2ccccc2)cc1`, in assay [1], the Potency was 13.7 µM (active). Moreover, the Potency entry in assay [2], in assay [3], in [4], in assay [5], in assay [6] and in [7] was “inactive” each time. Also, the Potency result in assay [8], in assay [9], in [10], in assay [11], in assay [12] and in [14] was “inactive” throughout. Besides, the Potency result in assay [15], in assay [18] and in [19] was “inactive” in each case.
Turning to `Clc1ccc(C(c2ccc(Cl)cc2)C(Cl)Cl)cc1`, the Potency in assay [1] is 15.6 µM (active) and inactive; in assay [8] it was 41.4 µM (active). The Potency result in assay [2], in [3], in [4], in [5], in assay [6] and in assay [20] was “inactive” throughout. The Potency entry in [7], in assay [9], in assay [10], in assay [11], in [13] and in [15] was “inactive” in each case. Besides, the Potency entry in assay [16], in assay [18] and in assay [19] was “inactive” each time.
In the case of `CC1(C)[C@H](C(=O)O[C@H](C#N)c2cccc(Oc3ccccc3)c2)[C@@H]1/C=C(\Cl)C(F)(F)F`, the Potency entry in [1], in [2], in [3], in assay [4], in assay [5] and in assay [6] was “inactive” in each case. The Potency result in assay [20], in [7], in [8], in assay [11], in [12] and in assay [13] was “inactive” each time. The Potency result in [15], in [16] and in assay [19] was “inactive” in each case.
In the case of `CC(C)Oc1cc(-n2nc(C(C)(C)C)oc2=O)c(Cl)cc1Cl`, the Potency result in [1], in [2], in assay [3], in assay [4], in assay [5] and in assay [6] was “inactive” in each case. Also, the Potency result in assay [20], in assay [7], in [8], in [10], in assay [11] and in assay [12] was “inactive” each time. Further, the Potency entry in assay [13], in assay [14], in assay [15], in [16], in [17] and in [18] was “inactive” in each case. In addition, the Potency result in assay [19] is “inactive”.
Consider `Nc1ccc2ccccc2c1`, for which the Potency in assay [1] is 37.2 µM (active) and 27.3 µM (active). The Potency result in [2], in assay [3], in [4], in assay [5], in assay [6] and in [7] was “inactive” in each case. Further, the Potency entry in [8], in assay [9], in assay [10], in assay [11], in assay [12] and in assay [13] was “inactive” in each case. Further, the Potency result in [14], in assay [15], in [16], in assay [18] and in assay [19] was “inactive” in each case.
As for `O=NN1CCCC1`, the Potency entry in assay [1], in assay [2], in assay [3], in [4], in [5] and in assay [6] was “inactive” in each case. In addition, the Potency result in assay [20], in assay [7], in assay [8], in assay [9], in [10] and in [11] was “inactive” throughout. In addition, the Potency entry in assay [12], in assay [13], in assay [14], in [16], in assay [17] and in assay [18] was “inactive” throughout. Also, in assay [19], the Potency entry is “inactive”.
With `CCCCCCCCCCCC[N+](C)(C)CCOc1ccccc1`, the Potency result in assay [1], in assay [3], in assay [4], in assay [5], in assay [6] and in [9] was “inactive” in each case. Moreover, the Potency result in assay [13], in assay [15], in assay [16] and in assay [18] was “inactive” in each case. In addition, the Potency in assay [2] is 38.9 µM (active) and 16.9 µM (active); in assay [20], 45.8 µM (active) and inactive; in [7], 45.8 µM (active) and inactive; in [8], 45.8 µM (active) and inactive; in assay [10], 133 nM (active) and 46 nM (active); in [11], 43.7 µM (active). For the same compound, the Potency in [12] was 748 nM (active) and inactive.

(Values after PubChem BioAssay (Tox21).)
